Records with an inconclusive call do not appear. Unless noted, calls follow the shape of the dose curve; as a rule, active = well fitted curve in either direction with a large enough effect (not every such curve was filed as active); inconclusive = small, poorly fitted or top-dose-only effect, or another doubt; inactive = flat fitted curve, though single readings scatter.
Tests used:
[1] = AP1 Signaling Pathway (AID 357); details: ME-180 AP-1-bla reporter, EGF-induced, beta-lactamase ratio, 5 h; at 17.2 µM (top of the series) unless noted;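 also: ME-180 reporter cells stimulated with EGF at its EC50 level; % is scaled to controls: 0 for no effect and ±100 for the full control effect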
How it was run: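 Cells are seeded overnight, exposed to compound titrations and an EC50 level of EGF for 5 hours at 37 °C, then loaded with CCF4 dye for 2.5 hours. Beta-lactamase activity under the AP-1 element is read as a blue/green ratio.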

[2] = NFAT Signaling Pathway (AID 444); details: Jurkat NFAT-bla M1, carbachol, beta-lactamase ratio, 5 h; at 17.2 µM (top of the series) unless noted;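 also: carbachol stimulus at about its EC50 of 1 µM final; % is scaled to controls: 0 for no effect and ±100 for the full control effect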
How it was run: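 Jurkat cells with NFAT-driven β-lactamase reporter and co-expressed M1 receptor, stimulated with carbachol (final 1 uM, ~EC50), compound titration, 5 h at 37 °C. CCF4 loaded 1 h at RT; 460/530 nm ratio gave %activity and AC50.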

[3] = Stat Signaling Pathway (AID 446); details: ME-180 SIE beta-lactamase reporter, IL-6 stimulated, 5 h; at 17.2 µM (top of the series) unless noted;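 also: ME-180 cervical cancer cells given 40 pM IL-6 alongside compound; SIE-controlled beta-lactamase reporter measured as 460/530 nm FRET emission ratio; % is scaled to controls: 0 for no effect and ±100 for the full control effect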
How it was run: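 Screening format detects activators and inhibitors alike: ME-180 SIE-bla cells stimulated at 40 pM IL-6 for 5 hrs with compound, then dual-emission beta-lactamase read at 405 nm excitation.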

[4] = target: Glucocorticoid receptor (Homo sapiens) (UniProt P04150); experiment: GR-GFP Redistribution (AID 450;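 active = compounds whose dose series gives a full or clear partial fitted curve of increased nuclear translocation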; also: potency is read from the fitted curve at half-maximal effect)
Sequence of Glucocorticoid receptor (Homo sapiens) (P04150 whole entry, looked up): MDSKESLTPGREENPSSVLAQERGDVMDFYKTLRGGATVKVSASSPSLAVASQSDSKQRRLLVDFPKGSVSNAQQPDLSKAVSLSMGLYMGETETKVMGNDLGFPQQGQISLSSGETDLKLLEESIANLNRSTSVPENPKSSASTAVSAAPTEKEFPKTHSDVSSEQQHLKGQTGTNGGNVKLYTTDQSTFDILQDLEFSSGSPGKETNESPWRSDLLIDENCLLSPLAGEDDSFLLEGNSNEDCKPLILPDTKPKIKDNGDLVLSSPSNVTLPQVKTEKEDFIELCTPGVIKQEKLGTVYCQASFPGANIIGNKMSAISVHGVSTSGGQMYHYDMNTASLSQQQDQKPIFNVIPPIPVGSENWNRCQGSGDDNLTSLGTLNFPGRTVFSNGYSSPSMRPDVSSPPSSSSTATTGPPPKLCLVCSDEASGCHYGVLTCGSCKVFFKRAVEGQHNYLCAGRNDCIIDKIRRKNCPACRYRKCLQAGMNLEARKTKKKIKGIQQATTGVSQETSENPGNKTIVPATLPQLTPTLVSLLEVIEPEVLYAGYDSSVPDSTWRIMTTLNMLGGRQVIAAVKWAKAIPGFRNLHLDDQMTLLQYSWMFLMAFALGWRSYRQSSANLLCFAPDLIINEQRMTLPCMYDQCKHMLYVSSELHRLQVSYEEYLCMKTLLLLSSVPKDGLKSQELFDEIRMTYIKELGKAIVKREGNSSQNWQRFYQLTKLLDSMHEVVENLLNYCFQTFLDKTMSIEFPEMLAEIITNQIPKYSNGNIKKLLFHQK

O=C(O)CC(NCc1ccco1)C(=O)OCCc1ccccc1 (centres undefined)
inactive: activity change, negative = inhibition [1] 2.29% | activity change, negative = inhibition [2] 5.37% | activity, negative = inhibition [3] 0.0661% | Potency [4] > 20.6 µM

CCOC(=O)c1[nH]c2ccc(OC)cc2c1C
inactive: activity change, negative = inhibition [1] -0.35% | activity change, negative = inhibition [2] -6.84% | activity, negative = inhibition [3] 6% | Potency [4] > 20.6 µM

O=S(=O)(NCc1cccnc1)c1cccc2nsnc12
inactive: activity change, negative = inhibition [1] 6.05% | activity change, negative = inhibition [2] -11.1% | activity, negative = inhibition [3] 4.09% | Potency [4] > 20.6 µM

COc1ccccc1C(CC(=O)Nc1nccs1)c1ccco1 (centres undefined)
inactive: activity change, negative = inhibition [1] -11.9% | activity change, negative = inhibition [2] -20.1% | activity, negative = inhibition [3] -11.3% | Potency [4] > 20.6 µM

Cc1cc(=O)oc(C)c1C(=O)NCC(C)C
inactive: activity change, negative = inhibition [1] 0.878% | activity change, negative = inhibition [2] -1.32% | activity, negative = inhibition [3] 8.66% | Potency [4] > 20.6 µM

N#Cc1c2c(c(-c3ccco3)[nH]c1=O)CCCC2
inactive: activity change, negative = inhibition [1] -0.634% | activity change, negative = inhibition [2] 10.5% | activity, negative = inhibition [3] -2.06% | Potency [4] > 20.6 µM

CCCCc1nc2n[nH]c(N)c2c2c1CCCC2
inactive: activity change, negative = inhibition [1] 20.3% | activity change, negative = inhibition [2] 1.99% | activity, negative = inhibition [3] 7.03% | Potency [4] > 20.6 µM

COc1cc(C2C(C#N)=C(N)Oc3cc(C)n(CCN4CCOCC4)c(=O)c32)cc(OC)c1OC (centres undefined)
inactive: activity change, negative = inhibition [1] 10.6% | activity change, negative = inhibition [2] 6.98% | activity, negative = inhibition [3] -2.02% | Potency [4] > 20.6 µM

CCC(=O)N[C@@H]1CC(C(C)(C)NC(=O)CC)CC=C1C (some centres undefined)
inactive: activity change, negative = inhibition [1] 8.41% | activity change, negative = inhibition [2] 6.85% | activity, negative = inhibition [3] 0.886% | Potency [4] > 20.6 µM

Cc1nnc(N2CCCCC2)c2ccccc12
inactive: activity change, negative = inhibition [1] -1.88% | activity change, negative = inhibition [2] 13.3% | activity, negative = inhibition [3] -8.53% | Potency [4] > 20.6 µM

CC(=O)C1=C(O)C(=O)N(c2ccc(S(N)(=O)=O)cc2)C1c1ccccc1F (centres undefined)
inactive: activity change, negative = inhibition [1] -4.17% | activity change, negative = inhibition [2] 5.76% | activity, negative = inhibition [3] -0.593% | Potency [4] > 20.6 µM

CCOC(=O)CNC(=O)CNC(=O)c1ccc(OC)cc1
inactive: activity change, negative = inhibition [1] 8.37% | activity change, negative = inhibition [2] -1.87% | activity, negative = inhibition [3] 14.1% | Potency [4] > 20.6 µM

CCCCN1C(=O)C(O)=C(C(C)=O)C1c1ccc(OC)cc1OC (centres undefined)
inactive: activity change, negative = inhibition [1] 8.36% | activity change, negative = inhibition [2] 16.7% | activity, negative = inhibition [3] -4.22% | Potency [4] > 20.6 µM

Cc1cc(=O)oc(C)c1C(=O)N[C@@H]1CCCCNC1=O
inactive: activity change, negative = inhibition [1] 9.85% | activity change, negative = inhibition [2] 9.68% | activity, negative = inhibition [3] 9.42% | Potency [4] > 20.6 µM

c1coc(-c2nc3nc4ccccc4nc3n2-c2ccc3c(c2)OCCO3)c1
inactive: activity change, negative = inhibition [1] -28.6% | activity change, negative = inhibition [2] 21.1% | activity, negative = inhibition [3] -8.28% | Potency [4] > 20.6 µM

CCN(CC)c1ncc(C)c(=O)[nH]1
inactive: activity change, negative = inhibition [1] 16.3% | activity change, negative = inhibition [2] 2.65% | activity, negative = inhibition [3] 7.65% | Potency [4] > 20.6 µM

CCN(CC)C(=O)CSC1=C(C#N)C(c2cccs2)C=C(C)N1 (centres undefined)
inactive: activity change, negative = inhibition [1] -28.4% | activity change, negative = inhibition [2] -9.19% | activity, negative = inhibition [3] 6.46% | Potency [4] > 20.6 µM

Cc1cc(/C=N/n2cnnc2)c(C)n1-c1ccc2c(c1)OCO2
inactive: activity change, negative = inhibition [1] 9.26% | activity change, negative = inhibition [2] -13% | activity, negative = inhibition [3] -0.639% | Potency [4] > 20.6 µM

O=C(c1ccccc1)c1cc(-c2ccccc2)on1
inactive: activity change, negative = inhibition [1] -5.5% | activity change, negative = inhibition [2] -10% | activity, negative = inhibition [3] -7.84% | Potency [4] > 20.6 µM

COCCNc1nc2c(c(=O)n(C)c(=O)n2C)n1Cc1cccc(C(F)(F)F)c1
inactive: activity change, negative = inhibition [1] 13.5% | activity change, negative = inhibition [2] 5.18% | activity, negative = inhibition [3] 226% | Potency [4] > 20.6 µM

COC(=O)CSCC(=O)Nc1cc2c(cc1C(C)=O)OCO2
inactive: activity change, negative = inhibition [1] -1.75% | activity change, negative = inhibition [2] 29.7% | activity, negative = inhibition [3] 9.85% | Potency [4] > 20.6 µM

CCOC(=O)CNC(=O)Nc1ccccc1C(=O)OC
inactive: activity change, negative = inhibition [1] -9.77% | activity change, negative = inhibition [2] 12.3% | activity, negative = inhibition [3] 11.5% | Potency [4] > 20.6 µM

CSC1=C(C#N)C(C)CC(=O)N1 (centres undefined)
inactive: activity change, negative = inhibition [1] 3.08% | activity change, negative = inhibition [2] -0.632% | activity, negative = inhibition [3] 3.87% | Potency [4] > 20.6 µM

CCCCC(CCC(=O)Nc1ccc(C(=O)OCC)cc1)C(=O)O (centres undefined)
inactive: activity change, negative = inhibition [1] -10.4% | activity change, negative = inhibition [2] 8.16% | activity, negative = inhibition [3] 3.27% | Potency [4] > 20.6 µM

Cn1c(SCC(=O)N2CCOCC2)nnc1-c1cccc(NC(=O)c2ccccc2F)c1
inactive: activity change, negative = inhibition [1] -25.9% | activity change, negative = inhibition [2] -5.78% | activity, negative = inhibition [3] 12% | Potency [4] > 20.6 µM

CCCCOc1ccc(C2CC(=O)N(C)C2=O)cc1 (centres undefined)
inactive: activity change, negative = inhibition [1] -14.6% | activity change, negative = inhibition [2] -3.42% | activity, negative = inhibition [3] 4.12% | Potency [4] > 20.6 µM

— PubChem BioAssay (NCATS)
